Assay results: PubChem BioAssay AID1305 (SRMLSC, 2008)
The campaign covered roughly 1,200 compounds. Fewer than 10 were called active. Only a sample is shown. A number with no mark means an inactive call. How the calls were made is not given here.

assay: sensitized control strain growth on 5-FOA – S. cerevisiae, OD615, counter-screen for RAM network inhibitor project, dose response (AID 1305);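 further: plate controls were vehicle for no effect and reference inhibitor for full effect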; conditions: S. cerevisiae efflux-deficient reporter strain, 5-FOA growth OD615, 2 days, stronger effect = higher value; at 100 µM unless noted

Row | Structure (SMILES) | max inhibition
1 | CCC(C)(C)c1ccc(Oc2ccc(NC(=O)COC(=O)C3=COCCO3)cc2)cc1 | 1.41%
2 | Cc1ccccc1CSCCNC(=O)c1ccc(N(C)S(=O)(=O)c2ccccc2)cc1 | 3.2%
3 | Fc1ccc(-n2c(Cc3ccccc3)nnc2SCc2nc(-c3ccc(Cl)cc3)no2)cc1 | 1.1% [setting not given]
4 | COCCN(C(=O)C(C)C)c1nnc(-c2ccc(C(C)(C)C)cc2)s1 | 1.87% [at 50 µM]
5 | COc1ccc(/C=C(\NC(=O)c2ccc(OCC(C)C)cc2)C(=O)OCc2ccco2)cc1 | 3.48%
6 | O=C(COC(=O)/C(=C/c1cccs1)c1cccs1)NCc1ccccc1Cl | 1.81% [at 25 µM]
7 | Cc1c(N=Nc2ccc(N(C)C)cc2)c(=O)n(-c2ccccc2)n1C | 20%
8 | CN(C)S(=O)(=O)c1cccc(NC(=O)COC(=O)C2(c3ccccc3F)CCCC2)c1 | 1.8% [at 50 µM]
9 | CCOC(=O)c1sc2nc(CSCC(=O)OCc3ccc(C(=O)OC)o3)[nH]c(=O)c2c1C | 2.47% [at 50 µM]
10 | CCN=C1S/C(=C\c2cc(Br)ccc2OCC(=O)OCC)C(=O)N1CC | 3.82% [at 50 µM]
11 | Cc1cccc(-n2c(SCC(=O)Nc3cccc(S(=O)(=O)NC4=NCCCCC4)c3)nc3ccccc3c2=O)c1C | 2.12% [setting not given]
12 | c1ccc(-c2csc(N3CCc4ccccc4C3)n2)cc1 | 4.47%
13 | O=C(COC(=O)/C=C/c1nc2ccccc2s1)Nc1ccccc1Oc1ccccc1 | 1.95% [at 1.563 µM]
14 | O=C(OCc1ccc(Br)cc1)c1cccc(-c2nnc(-c3ccccc3)o2)c1 | 3.97% [at 50 µM]
15 | CC(=O)c1c(Nc2ccccc2)sc(C(=O)c2ccccc2)c1C | 4.16% [at 50 µM]
16 | CCCSc1nc(NCc2ccco2)c2c3c(sc2n1)COC(C)(CC)C3 (centres undefined) | 4.05% [at 50 µM]
17 | Cc1ccc(NC2=C(Cl)C(=O)OC2OC(=O)c2ccccc2C)cc1 (centres undefined) | 1.91% [at 50 µM]
18 | Cc1cc(C)cc(NC(=O)CSCc2cnn(-c3ccccc3)c2-n2cccc2)c1 | 6.62%
19 | COC(=O)CCCCCN1C(=O)NC(c2ccc(-c3ccccc3)cc2)C(C(=O)OCc2ccccc2)=C1C (centres undefined) | 4.42% [at 25 µM]
20 | O=C(NCc1ccccc1)C1=C[C@@H](c2ccc(C(F)(F)F)cc2)C[C@@H](OCc2ccc(CO)cc2)O1 | 3.48%
21 | Cc1ccc(N=Nc2c(C)[nH]n(-c3ccccc3)c2=O)cc1 | 1.87% [at 50 µM]
22 | COC(=O)c1sccc1NC(=O)c1csc2c1CCCC2 | 4.49% [at 25 µM]
23 | CC(O)C(NS(=O)(=O)c1ccc(Cl)cc1)C(=O)OCc1cc([N+](=O)[O-])cc2c1OCOC2 (centres undefined) | 1.67%
24 | COc1ccc(Cl)cc1NC(=O)NC(C)C(C)(C)C (centres undefined) | 1.97% [setting not given]
25 | CCOC(=O)CC(=O)CSc1nc(-c2ccccc2)cc(-c2ccc(Cl)cc2)c1C#N | 1.73% [setting not given]

Row | Structure (SMILES) | max inhibition
26 | C=CCOC(=O)C1=C(C)NC(SCC(=O)OCC)=C(C#N)C1c1ccc(C)cc1 (centres undefined) | 4.12%
27 | CCCCn1ccnc1C(=O)c1cccc(S(=O)(=O)N2c3ccccc3CC2C)c1 (centres undefined) | 3.37%
28 | CN(c1ccccc1)c1ccc(/C=c2\s/c(=C(/C#N)C(=O)C(C)(C)C)n(Cc3ccco3)c2=O)cc1 | 4.2% [at 25 µM]
29 | N/C(Cc1ccc([N+](=O)[O-])cc1)=N\OC(=O)COc1ccc2ccccc2c1 | 1.6%
30 | COc1ccc(/C(C)=N/Nc2cc(C(F)(F)F)ccc2Cl)c(OC)c1 | 2.82%
31 | Cc1cc2ccccc2n1CCNC(=O)COc1ccc2ccccc2c1 | 4.22%
32 | N#C/C(=C\C1=C(N2CCOCC2)C(=C\c2ccccc2)/CC1)C(=O)Nc1ccccc1F | 1.39% [setting not given]
33 | COc1ccc(O[C@H]2C=C[C@@H](c3ccccc3)O[C@@H]2CO/N=C/C[C@@H]2C=C[C@H](OC(C)=O)[C@@H](COC(C)=O)O2)cc1 | 1.15% [setting not given]
34 | O=C(COC(=O)CCCNC(=O)c1ccc(Cl)cc1)Nc1cc(Cl)ccc1Cl | 3.65%
35 | COc1c(Br)cc2c(C)c(C(=O)N3CCOCC3)oc2c1Br | 1.57% [setting not given]
36 | CCC1C/C(=C/c2cccs2)C(=O)/C(=C/c2cccs2)C1 (centres undefined) | 6.29%
37 | CCc1nc(Nc2ccc3nccnc3c2)c2oc3ccccc3c2n1 | 13.2%
38 | Oc1c(Cl)cc(Cl)c(Cl)c1Cc1c(O)c(Cl)cc(Cl)c1Cl | 0.89% [setting not given]
39 | O=C(CCC(=O)OCc1cccc(C(=O)Oc2ccccc2)c1)Nc1cccc2ccccc12 | 2.95% [at 12.5 µM]
40 | O=C1/C(=C/c2ccc3c(c2)OCO3)CCC/C1=C\c1ccc2c(c1)OCO2 | 4.85% [at 50 µM]
41 | CCOC(=O)CSC1=C(C#N)C(c2ccco2)C(C(=O)OCc2ccccc2)=C(C)N1 (centres undefined) | 1.67%
42 | Cc1ccc(S(=O)(=O)c2c(N)n(C)c3nc4ccccc4nc23)cc1 | 4.57%
43 | CCC(C(=O)OCC(=O)Nc1c(Cl)cc(Cl)cc1Cl)c1ccccc1 (centres undefined) | 2.14% [setting not given]
44 | C=CCO/N=C(\C)c1c(O)c(C)c(-c2ccccc2)n(-c2ccccc2)c1=O | 3.26%
45 | COc1ccc2c(c1)CCc1c(C(=O)N3CCc4ccccc4C3)noc1-2 | 1.6% [setting not given]
46 | CCOc1ccc(CN(Cc2ccco2)C(c2cccs2)c2nnnn2C(C)(C)C)cc1 (centres undefined) | 4.45%
47 | Cc1ccc(C(=O)/C=C/c2c(C)nn(-c3ccccc3)c2Cl)cc1 | 7.53%
48 | CCCCC(C(=O)OCC(=O)c1ccc(OC)cc1)N1C(=O)c2ccccc2C1=O (centres undefined) | 4.61%
49 | COc1ccc(C2C=C(c3ccc(Br)cc3)Nc3nc(NS(C)(=O)=O)nn32)cc1 (centres undefined) | 3.37%
50 | CCCNC(=O)OC[C@H]1O[C@H](CCO/N=C/[C@@H](NS(=O)(=O)c2ccc(C)cc2)[C@H](C)/C=C/CC(=O)OC)C=C[C@@H]1Oc1ccc(OC)cc1 | 1.46% [at 50 µM]

Row | Structure (SMILES) | max inhibition
51 | Fc1ccc(CSc2nnc(-c3cc4c(s3)-c3ccccc3CC4)o2)cc1 | 4.57%
52 | O=C(CSc1nc(-c2ccccc2)cs1)Nc1cccc([N+](=O)[O-])c1 | 3.34%
53 | COc1ccc(OC)c(C2C3=C(N=c4s/c(=C\c5cccc(O)c5)c(=O)n42)c2ccccc2CC3)c1 (centres undefined) | 2.51% [setting not given]
54 | CCCC(C(=O)n1nc(C)cc1C)C(NS(=O)(=O)c1ccc(C)cc1)c1ccccc1 (centres undefined) | 2.29% [at 1.563 µM]
55 | O=C(NCc1ccccc1)[C@H]1C[C@@H]1[C@H](NP(=O)(c1ccccc1)c1ccccc1)c1ccccc1 | 2.82%
56 | COC(=O)c1ccc(C2C(Oc3ccccc3C)C(=O)N2CCc2ccc(OC)c(OC)c2)cc1 (centres undefined) | 3.17%
57 | CC1CCN(C(=S)c2ccc(-c3ccc(Cl)cc3Cl)o2)CC1 | 4.91%
58 | COc1ccc(/C=C/C(=O)OCC(=O)Nc2cccc(Oc3ccccc3)c2)c(OC)c1 | 3.76%
59 | COc1ccc(C)cc1NC(=O)C(Sc1ccccc1)c1ccccc1 (centres undefined) | 4.82%
60 | NS(=O)(=O)c1ccc(NC(=S)NC(=O)c2cccc(Br)c2)cc1 | 2.4% [at 1.563 µM]
61 | COc1ccc(C(=O)NC(=S)Nc2ccc(N3CCCC3)cc2)cc1OC | 1.3% [setting not given]
62 | C=CCc1ccccc1OCC(=O)N/N=C/c1ccccc1OCC | 1.41%
63 | Clc1ccccc1CSc1nnc(-c2ccco2)c(-c2ccco2)n1 | 7.87%
64 | O=C(NCc1ccccc1)C1=C[C@@H](C2CCCCC2)C[C@@H](OCc2ccc(CO)cc2)O1 | 5.02%
65 | CCOC(=O)c1c(C)nc2c(c1C)c(=O)oc1ccccc12 | 1.3% [at 25 µM]
66 | Cc1cccc(N2CCN(C(=O)c3cnn4c(C(F)F)cc(-c5ccccc5)nc34)CC2)c1C | 2.51%
67 | Cc1ccc(CCC(=O)Nc2ncc(Cc3cc(Cl)ccc3Cl)s2)o1 | 2.81%
68 | O=C(CSCc1ccc(Br)cc1)Nc1ccc(S(=O)(=O)N2CCCCCC2)cc1 | 2.51%
69 | COC(=O)CCSc1cc([N+](=O)[O-])cc2c1c(C1OCCS1)nn2-c1ccccc1 (centres undefined) | 4.89% [at 12.5 µM]
70 | COc1ccc(OCCCn2cccc2/C=C2/C(=N)N3OC(C)=CC3=NC2=O)cc1 | 3.93%
71 | O=[N+]([O-])c1ccc2oc(-c3cccc(O)c3)nc2c1 | 5.09% [at 25 µM]
72 | CC(C)=CCCC1(C)C=Cc2c(ccc3c2[nH]c2cc(O)c(C)cc23)O1 (centres undefined) | 2.74%
73 | Cc1ccc(C(=O)c2c(NC(=O)c3ccccc3)sc(C)c2C)cc1 | 2.97% [setting not given]
74 | CSc1ccccc1-c1nnc(-c2ccc(Cl)cc2)o1 | 2.32% [at 50 µM]
